The term inhibition denotes the drop in the measured response relative to a control, in per cent.

Molecules are shown by their SMILES. “And” between values parts separate entries of the source, which are not always exact repeats. Equal values may be shown once. In all, about 190,000 compounds went through this assay and about 1,300 (0.68%) were called active. What follows is part of a selection rich in actives, with near analogues and random picks from the rest. Unmarked numbers belong to inactive results. Cut-off read from the data, not from the text of the source: active = inhibition above about 50%; inactive = the rest.

The target of this assay is Mannose-6-phosphate isomerase (Homo sapiens) (UniProt P34949). Nature of the assay: MPI inhibition at elevated mannose 6-phosphate – biochemical, fluorescence intensity, high mannose 6-phosphate, primary screen (AID 1220). Conditions: recombinant PMI enzyme, coupled fluorescence intensity; at 20 µM; hits give high values.
Chain of Mannose-6-phosphate isomerase (Homo sapiens) (P34949 whole entry, looked up): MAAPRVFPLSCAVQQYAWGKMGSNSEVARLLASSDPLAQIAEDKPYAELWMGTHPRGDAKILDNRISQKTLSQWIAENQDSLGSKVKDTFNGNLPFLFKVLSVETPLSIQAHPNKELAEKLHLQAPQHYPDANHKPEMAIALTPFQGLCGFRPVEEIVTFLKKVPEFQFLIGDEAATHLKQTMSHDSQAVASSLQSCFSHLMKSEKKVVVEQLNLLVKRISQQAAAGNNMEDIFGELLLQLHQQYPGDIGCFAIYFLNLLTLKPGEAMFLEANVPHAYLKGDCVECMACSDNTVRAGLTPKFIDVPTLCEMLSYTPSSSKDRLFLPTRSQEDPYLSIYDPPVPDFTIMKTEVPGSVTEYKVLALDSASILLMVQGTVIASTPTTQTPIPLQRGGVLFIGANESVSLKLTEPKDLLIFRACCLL
Consider `COc1ccc(N=C2C(=O)Nc3ccccc32)cc1`, for which the inhibition was 43%.
The value for `CCCc1c(C)c2c(C)[nH]nc2oc1=O` was 1.7%; that for `N#C/C(=C/c1ccc(N2CCOCC2)o1)c1nc2ccccc2[nH]1` was 38.4%; that for `COc1cc(CN2CCCC(C(=O)c3ccc4c5c(cccc35)CC4)C2)cc(OC)c1O` (centres undefined) was 74.7% (active).
The value for `N#Cc1c(Nc2cccc(F)c2)sc2c(O)cc(=O)[nH]c12` was 55.8% (active); that for `CCNC(=S)Nc1ccc(Cl)c(C(F)(F)F)c1` was 7.2%; that for `CCOC(=O)C1=C(C)NC(C)=C(C(=O)OC)C1c1cccc([N+](=O)[O-])c1` (centres undefined) was 9.7% and -2%.
The value for `CCn1c(N)nc2c1c(=O)n(C)c(=O)n2C` was -1.8%.
Turning to `O=C(CC1Nc2ccccc2NC1=O)NCCCN1CCCCCC1` (centres undefined), the inhibition was 0.7%.
The same measure for `CN(C)C(=O)c1ccc2c(c1[N+](=O)[O-])C(=O)c1ccccc1C2=O`: -16.2%; for `COc1ccc(/C=C/C2=NC(=C\N(C)C)/C(=O)O2)cc1`: 5.3%.
The value for `COC(=O)c1ccc(/C=N/NC(=S)NCCN2CCOCC2)cc1` was -1.5%; that for `O=c1[nH]cnc2c([N+](=O)[O-])cccc12` was -12.2%; that for `O=C(NC1CC1)C1=C[C@@H](c2ccc(Br)cc2)C[C@@H](OCCCCO)O1` was -2.7%.
`O=C(O)C1=C[C@@H](c2ccc3c(c2)OCO3)C[C@@H](OCc2ccc(CO)cc2)O1`: the inhibition was 4.3%.
In the case of `CCCCn1c(NC(=O)c2ccccc2)nc2ccccc21`, the inhibition was -3.6%.
The same measure for `O=S(=O)(N/N=C/c1ccc(F)cc1)c1ccccc1`: 4.7%; for `Cc1cc(C)nc(NS(=O)(=O)c2ccc(NC(=O)CN3C(=O)C4CC=CCC4C3=O)cc2)n1` (centres undefined): -7.4%; for `N#CCn1c2ccccc2c2nc3ccccc3nc21`: 55.3% (active).
Take `N#Cc1ccc(NC(=O)CN2C(=O)NC(Cc3ccccc3)C2=O)cc1` (centres undefined): the inhibition is 3.6%.
The value for `CC(C)Cn1c(N)c(C(=O)NCCN2CCOCC2)c2nc3ccccc3nc21` was 20.7%; that for `COc1ccc(C(O)c2nccn2C)cc1` (centres undefined) was 9.1%; that for `CCn1ncc(Br)c1C(=O)Nc1ccc2c(c1)OCCO2` was 0.3%.
The same measure for `Cc1cc(C)nc(NS(=O)(=O)c2ccc(NC(=O)C3COc4ccccc4O3)cc2)n1` (centres undefined): 54.1% (active); for `N#C/C(=C\c1ccc(-c2ccccc2[N+](=O)[O-])o1)C(=O)N1CCOCC1`: 45.8%; for `Cc1ccc(O)c(N=CC2=C(O)c3ccccc3C2=O)c1`: 15.3%.
The same measure for `COCc1cc(CN2CCN(C)CC2)c(O)c2ncccc12`: 37.9%; for `CSCCC(NC(=O)c1ccco1)C(=O)OCc1cc([N+](=O)[O-])cc2c1OCOC2` (centres undefined): 5.4%; for `CCCC(=O)N1c2ccccc2C(=C2SC(C(=O)OC)=C(C(=O)OC)S2)C(=S)C1(C)C`: 32.9%.
As for `Cc1ccc2cc(CCNC(=O)Cc3cccs3)c(=O)[nH]c2c1`, the inhibition is -0.6%.
On to `N#CC(C#N)=C1C=C2C=C(N3CCCCC3)CCC2CC1` (centres undefined), for which the inhibition is 58.7% (active).
The same measure for `CCS(=O)(=O)c1ccc(-c2csc(-c3ccccc3Cl)n2)c(Cl)c1Cl`: 5.5%; for `O=[N+]([O-])c1ccc2nc(NCCCO)nc(-c3ccccc3)c2c1`: -39.7%; for `O=S(=O)(c1ccccc1)N1CCN=C1SCc1ccccc1`: -2.3%.
The value for `O=C1C2C3C=CC(C3)C2C(=O)N1CNc1ccc(O)cc1` (centres undefined) was 58.4% (active); that for `O=C(Nc1nc(-c2ccc(Cl)cc2Cl)cs1)c1ccc(OCC2CCCO2)cc1` (centres undefined) was 11.1%.
The same measure for `COc1cc(OC)c(C2CC(=O)N3CN(c4ccc(C)cc4)CSC3=C2C#N)cc1OC` (centres undefined): 28.2%; for `CN(C)c1ccc(N=Cc2nc(-c3ccccc3)oc2O)cc1`: 31%.
As to `CCOc1cc(NC(=S)NCCCN2CCOCC2)c(OCC)cc1NC(=O)c1ccc(C)cc1`, the inhibition is 52.6% (active).
With `CCn1cc(C(=O)O)c(=O)c2cnc(N3CCNCC3)nc21`, the inhibition was 14.5%.
The same measure for `CCOC(=O)COn1c(=O)c(=O)n(O)c2ccccc21`: 24.9%; for `CC1=CC(C)(C)N=C(NC#N)N1`: 2.4%; for `CCC(=O)Nc1cc2c(C)cc(=O)oc2cc1C`: -14.2%.
The same measure for `C=CCSc1nc(-c2ccc3c(c2)OCO3)cc(C(F)(F)F)c1C#N`: 11.5%; for `CC1CCN(S(=O)(=O)Cc2ccccc2Cl)CC1`: 56.9% (active); for `CCN(CC)C(=O)c1ccc2c(c1[N+](=O)[O-])C(=O)c1ccccc1C2=O`: 29.5%.
For the compound `COc1ccc(N2CSC3=C(C#N)C(c4ccc(OC)c(OC)c4)CC(=O)N3C2)c(OC)c1` (centres undefined), the inhibition is -8.6%.
The same measure for `O=C(CNC(=O)C1COc2ccccc2O1)N/N=C\c1cccc(O)c1` (centres undefined): -10.8%.
Consider `Cc1ccccc1NC(=O)c1c2c(nc3ccccc13)CCC2`, for which the inhibition is -4.6%.
For `CCC(C)NC(=O)C1CCCCN1S(=O)(=O)c1ccc(F)cc1` (centres undefined), the inhibition is -2.3%.
The same measure for `Cc1ccc(/C=C(/C#N)C(=O)NC(=O)Oc2ccccc2)cc1`: 3.4%.
The value for `Cc1cc2cc(CCNC(=O)c3cccc([N+](=O)[O-])c3)c(=O)[nH]c2cc1C` was -2.2%; that for `O=C1Nc2c(Br)cc(Br)cc2C1(O)N1CCOCC1` (centres undefined) was 55.6% (active); that for `O=[N+]([O-])c1cccc(-c2nc(N3CCOCC3)c3ccccc3n2)c1` was -8.1%.
Regarding `COc1ccc(CC(=O)Nc2ccc(-c3cn4ccc(C)cc4n3)cc2)cc1`, the inhibition was -1.3%.
The same measure for `CC(=O)c1ccccc1OC(=O)CCN1C(=O)C2C3C=CC(C4CC34)C2C1=O` (centres undefined): 59.3% (active); for `CC1=CC(=O)c2ccccc2C1=O`: -13.3%; for `Nn1c(COc2ccc(Cl)cc2)n[nH]c1=S`: 10.2%.
The same measure for `CN(C)S(=O)(=O)c1ccc(NC(=O)N2CCOCC2)cc1`: -1.8%; for `COCC(C)NC(C(=O)Nc1ccc(C)c(Cl)c1)c1ccccc1` (centres undefined): 1.8%.
The value for `O=C(Cn1cnc2c(nnn2Cc2ccc(F)cc2)c1=O)NCc1ccc(F)cc1` was -6.8%.
On to `COC(=O)c1cccc(NC(=S)N2CCN(c3ccccc3F)CC2)c1`, for which the inhibition is 4.7%.
As for `Oc1ccc2ccccc2c1C=Nc1cc(C(F)(F)F)ccc1N1CCCC1`, the inhibition is 52.1% (active).
For the compound `O=C(CNc1ccccc1)c1ccc([N+](=O)[O-])cc1`, the inhibition was -90.7%.
The same measure for `N#Cc1cccc(N=c2ssnc2Cl)c1`: 43%.
The same measure for `O=C(NC1CCCCC1)C1CCN(S(=O)(=O)c2cccs2)CC1`: 5.6%; for `COC(=O)C(C(C)=O)C1=C/C(=N\S(=O)(=O)c2ccc(C)cc2)c2ccccc2C1=O` (centres undefined): 18%.
As for `COc1cc(N)cc(NC(=O)c2ccncc2)c1`, the inhibition is 50.4% (active).
As to `CCOC(=O)c1nn(-c2ccc(C)cc2)c(=O)c2c(N)scc12`, the inhibition was 61.7% (active).

These data come from PubChem BioAssay AID1220 (Sanford-Burnham Center for Chemical Genomics, 2008).
